For some of these results: Potency and affinity values are given separately. The source made the active and inactive calls. Unless noted, how the calls were made is not given here.
How the values were obtained:
[1] = antimalarial activity against Dd2 strain (AID 2302;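 active means growth inhibition above 50% at the single 2 µM test dose, taken to imply half-maximal potency below 2 µM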;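 further: 0% = DMSO untreated growth and 100% = chloroquine plus artemisinin killed control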); conditions: P. falciparum Dd2 in RBCs, LDH growth readout, 72 h; at 2 µM; active compounds read high
[2] = human hepatoma cell viability loss – ATP luminescence, cytotoxicity control for P. falciparum antimalarial project, primary screen (AID 2303;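 active means inhibition above 50%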;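 further: 0% = DMSO wells and 100% = digitonin-killed cells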); conditions: HepG2 viability, 24-48 h, at 10 µM, active compounds read high
[3] = target: L-lactate dehydrogenase (Plasmodium falciparum (isolate CDC / Honduras)) (UniProt Q27743); test: PfLDH activity inhibition – cell lysate, 3D7 strain, counter-screen for P. falciparum growth inhibition project (AID 2304);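 further: 0% = vehicle and 100% = reference inhibitor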; conditions: P. falciparum 3D7 crude extract, LDH APAD/NBT absorbance; at 2 µM; active compounds read high
[4] = inhibition of 3D7 malaria parasite growth – strain 3D7 (AID 2306);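 further: 0% = DMSO wells and 100% = chloroquine plus artemisinin control wells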; conditions: P. falciparum 3D7 erythrocytic growth, LDH absorbance, 72 h; at 2 µM; active compounds read high
[5] = target: Calcium-dependent protein kinase 1 (Plasmodium falciparum (isolate 3D7)) (UniProt P62344); test: PfCDPK1 kinase inhibitors, biochemical, TCAMS library (AID 1159585; cut-off not given, nearly all actives have IC50 up to about 0.98 µM;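 further: inhibitors leave more ATP so luminescence rises with inhibition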); conditions: recombinant PfCDPK1, Kinase-Glo ATP depletion luminescence
[6] = target: Plasmodium falciparum protein kinase 6 (PK6, PF3D7_1337100) (UniProt Q8IDW1); test: PfPK6 kinase inhibitors, biochemical, TCAMS library (AID 1159586); conditions: recombinant PfPK6, Kinase-Glo ATP depletion luminescence
[7] = target: Protein kinase 7 (PK7), Plasmodium falciparum 3D7 (PF3D7_0213400) (UniProt Q7YTF7); test: inhibition of Plasmodium PK7 catalytic activity – biochemical, TCAMS antimalarial set, Kinase-Glo luminescence (AID 1159587); conditions: recombinant PfPK7, Kinase-Glo ATP depletion luminescence
[8] = target: Calcium-dependent protein kinase 4 (Plasmodium falciparum (isolate 3D7)) (UniProt Q8IBS5); test: PfCDPK4 kinase inhibitors, biochemical, TCAMS library (AID 1159588; cut-off not given, nearly all actives have IC50 up to about 0.91 µM); conditions: recombinant PfCDPK4, Kinase-Glo ATP depletion luminescence
Calcium-dependent protein kinase 4 (Plasmodium falciparum (isolate 3D7)), sequence (Q8IBS5 whole entry, looked up): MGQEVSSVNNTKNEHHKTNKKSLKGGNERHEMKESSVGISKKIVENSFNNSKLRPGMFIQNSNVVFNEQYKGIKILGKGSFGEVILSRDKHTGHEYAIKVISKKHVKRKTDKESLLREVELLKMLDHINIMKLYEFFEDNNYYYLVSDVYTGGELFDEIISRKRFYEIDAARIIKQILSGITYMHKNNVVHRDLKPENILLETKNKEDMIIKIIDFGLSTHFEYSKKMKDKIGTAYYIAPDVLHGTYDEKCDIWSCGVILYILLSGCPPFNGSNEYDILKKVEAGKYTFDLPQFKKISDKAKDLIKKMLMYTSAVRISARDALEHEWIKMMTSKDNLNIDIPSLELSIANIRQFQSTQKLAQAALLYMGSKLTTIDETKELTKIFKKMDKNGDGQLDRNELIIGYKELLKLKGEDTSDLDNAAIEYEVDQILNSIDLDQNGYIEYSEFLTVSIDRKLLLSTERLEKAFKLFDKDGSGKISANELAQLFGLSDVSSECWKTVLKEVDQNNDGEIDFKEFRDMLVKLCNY

Protein kinase 7 (PK7), Plasmodium falciparum 3D7 (PF3D7_0213400), sequence (Q7YTF7 1-343): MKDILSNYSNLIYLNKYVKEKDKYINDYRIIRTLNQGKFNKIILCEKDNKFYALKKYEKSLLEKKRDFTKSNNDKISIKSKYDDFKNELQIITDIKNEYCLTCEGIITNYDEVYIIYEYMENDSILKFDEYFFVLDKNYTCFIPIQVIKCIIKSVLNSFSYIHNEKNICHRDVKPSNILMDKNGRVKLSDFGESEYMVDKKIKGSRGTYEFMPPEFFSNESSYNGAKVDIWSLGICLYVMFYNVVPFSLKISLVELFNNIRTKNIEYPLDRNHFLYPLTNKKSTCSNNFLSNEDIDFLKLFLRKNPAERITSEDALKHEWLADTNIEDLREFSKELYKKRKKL
Calcium-dependent protein kinase 1 (Plasmodium falciparum (isolate 3D7)), sequence (P62344 whole entry, looked up): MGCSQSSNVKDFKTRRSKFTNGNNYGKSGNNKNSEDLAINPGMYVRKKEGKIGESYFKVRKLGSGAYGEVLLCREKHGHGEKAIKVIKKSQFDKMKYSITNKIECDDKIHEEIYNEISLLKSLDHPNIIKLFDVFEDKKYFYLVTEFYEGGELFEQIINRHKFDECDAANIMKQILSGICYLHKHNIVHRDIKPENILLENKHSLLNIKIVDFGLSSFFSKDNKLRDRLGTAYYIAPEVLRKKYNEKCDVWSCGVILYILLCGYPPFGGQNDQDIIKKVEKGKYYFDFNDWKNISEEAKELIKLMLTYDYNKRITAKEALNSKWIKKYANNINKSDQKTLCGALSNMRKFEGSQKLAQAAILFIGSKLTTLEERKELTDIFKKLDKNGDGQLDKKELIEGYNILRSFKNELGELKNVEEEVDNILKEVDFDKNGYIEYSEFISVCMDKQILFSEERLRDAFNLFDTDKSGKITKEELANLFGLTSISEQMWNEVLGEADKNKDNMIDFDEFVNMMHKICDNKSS
L-lactate dehydrogenase (Plasmodium falciparum (isolate CDC / Honduras)), sequence (Q27743 whole entry, looked up): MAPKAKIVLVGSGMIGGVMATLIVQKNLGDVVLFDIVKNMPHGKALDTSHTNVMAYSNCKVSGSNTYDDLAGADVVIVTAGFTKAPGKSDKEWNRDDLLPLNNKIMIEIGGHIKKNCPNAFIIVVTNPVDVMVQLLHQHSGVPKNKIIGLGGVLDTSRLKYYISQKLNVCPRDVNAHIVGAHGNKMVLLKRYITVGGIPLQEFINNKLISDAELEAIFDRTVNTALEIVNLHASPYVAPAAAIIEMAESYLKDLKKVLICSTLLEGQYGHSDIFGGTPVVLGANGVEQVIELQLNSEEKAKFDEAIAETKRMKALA
Plasmodium falciparum protein kinase 6 (PK6, PF3D7_1337100), sequence (Q8IDW1 1-305): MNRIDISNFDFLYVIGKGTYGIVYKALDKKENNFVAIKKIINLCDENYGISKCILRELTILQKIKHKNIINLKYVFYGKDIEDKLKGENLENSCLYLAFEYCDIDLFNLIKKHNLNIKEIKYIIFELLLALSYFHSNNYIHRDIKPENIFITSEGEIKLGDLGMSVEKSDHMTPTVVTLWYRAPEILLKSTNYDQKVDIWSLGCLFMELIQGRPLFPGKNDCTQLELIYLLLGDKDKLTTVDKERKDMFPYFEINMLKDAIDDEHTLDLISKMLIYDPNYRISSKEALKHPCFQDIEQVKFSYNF

CCn1c(Cc2ccccc2)nnc1Sc1ccc([N+](=O)[O-])c(C#N)c1
active: growth inhibition [1] 72% | growth inhibition [4] 93%
inactive: inhibition [2] 8% | inhibition [3] -5% | outcome [5] | outcome [6] | outcome [7] | outcome [8]

Cc1cc(O)c(CN(C)Cc2ccc3c(c2)OCCO3)cc1C(C)C
active: growth inhibition [4] 98%
inactive: growth inhibition [1] 47% | inhibition [2] 10% | inhibition [3] -3% | outcome [5] | outcome [6] | outcome [7] | outcome [8]

Nc1ccc(-c2csc(Nc3ccncc3)n2)cc1
inactive: inhibition [2] 12% | inhibition [3] -3% | outcome [5] | outcome [6] | outcome [7] | outcome [8]
active: growth inhibition [1] 50% | growth inhibition [4] 95%

Cc1cc(N(C)C)nc(Nc2ccc(NC(=O)c3ccc(F)cc3)cc2)n1
inactive: growth inhibition [1] 21% | inhibition [2] 8% | inhibition [3] -3% | outcome [5] | outcome [6] | outcome [7] | outcome [8]
active: growth inhibition [4] 100%

COC(=O)C(NC(=O)NC1CCN(c2ccnc(Nc3ccc(F)cc3)n2)C1)c1ccccc1 (stereo not given)
active: growth inhibition [4] 87%
inactive: growth inhibition [1] 8% | inhibition [2] 11% | inhibition [3] -2% | outcome [5] | outcome [6] | outcome [7] | outcome [8]

Cc1cc(C)n(-c2nc(Nc3cccc(C(F)(F)F)c3)nc(-n3nc(C)cc3C)n2)n1
inactive: inhibition [2] -8% | inhibition [3] -6% | outcome [5] | outcome [6] | outcome [7] | outcome [8]
active: growth inhibition [1] 88% | growth inhibition [4] 99%

COc1cc(-c2nc3ccc(N4CCN(C)CC4)cc3[nH]2)cc(OC)c1OC
active: growth inhibition [4] 87%
inactive: growth inhibition [1] 15% | inhibition [2] 6% | inhibition [3] 0% | outcome [5] | outcome [6] | outcome [7] | outcome [8]

C=C(C)CSc1nc2c(c(=O)n1Cc1ccco1)C1(CCCCC1)Cc1ccccc1-2
active: growth inhibition [1] 68% | growth inhibition [4] 97%
inactive: inhibition [2] 2% | inhibition [3] -9% | outcome [5] | outcome [6] | outcome [7] | outcome [8]

CCCOc1cc(OCCC)cc(-c2ccc(C(=O)Nc3ccc4ccc(C)nc4c3)c(=O)[nH]2)c1
inactive: inhibition [2] 11% | inhibition [3] 5% | outcome [5] | outcome [6] | outcome [7] | outcome [8]
active: growth inhibition [1] 76% | growth inhibition [4] 101%

CCCOc1ccc(CCCON2C(N)=NC(N)=NC2(C)C)cc1
inactive: inhibition [3] 0% | outcome [5] | outcome [6] | outcome [7] | outcome [8]
active: growth inhibition [1] 94% | inhibition [2] 65% | growth inhibition [4] 95%

CC(C)(C)c1ccc(CNCC(C)(C)c2nc(-c3ccc(Cl)c(O)c3)c(-c3ccnc(N)n3)[nH]2)cc1
active: growth inhibition [1] 54% | growth inhibition [4] 100%
inactive: inhibition [2] 28% | inhibition [3] -7% | outcome [5] | outcome [6] | outcome [7] | outcome [8]

CCCNC[C@@H](O)[C@H](Cc1ccccc1)NC(=O)c1cc(NCC)cc(N2CCCCS2(=O)=O)c1
active: growth inhibition [1] 74% | growth inhibition [4] 97%
inactive: inhibition [2] 0% | inhibition [3] -3% | outcome [5] | outcome [6] | outcome [7] | outcome [8]

O=c1cnc2ccc(F)cc2n1CCN1CCC(NCc2cc(-c3ccccc3)cs2)CC1
inactive: growth inhibition [1] 14% | inhibition [2] -5% | inhibition [3] -2% | outcome [5] | outcome [6] | outcome [7] | outcome [8]
active: growth inhibition [4] 91%

CCCc1cc(Cc2cnc(N)nc2N)cc(CCC)c1OCCCCC(=O)O
active: growth inhibition [4] 95%
inactive: growth inhibition [1] 23% | inhibition [2] 18% | inhibition [3] -2% | outcome [5] | outcome [6] | outcome [7] | outcome [8]

CC(C)CCN1CCCN(Cc2cccc(C(=O)Nc3ccc(C(C)(C)C)cc3)c2)CC1
active: growth inhibition [4] 85%
inactive: growth inhibition [1] 1% | inhibition [2] 33% | inhibition [3] -5% | outcome [5] | outcome [6] | outcome [7] | outcome [8]

O=S(=O)(NC1=NCCC1)c1cccc(Nc2nc(C(F)(F)F)nc3ccccc23)c1
active: growth inhibition [4] 83%
inactive: growth inhibition [1] 8% | inhibition [2] 6% | inhibition [3] 0% | outcome [5] | outcome [6] | outcome [7] | outcome [8]

COc1ccc(-c2onc(C(F)(F)F)c2-c2cc3ccccc3o2)c(O)c1
inactive: growth inhibition [1] 15% | inhibition [2] 6% | inhibition [3] 0% | outcome [5] | outcome [6] | outcome [7] | outcome [8]
active: growth inhibition [4] 93%

CCCC(=O)c1cnc2c(Oc3cc(Cl)ncn3)cccc2c1Nc1ccccc1C
active: growth inhibition [1] 85% | growth inhibition [4] 99%
inactive: inhibition [2] 6% | inhibition [3] 6% | outcome [5] | outcome [6] | outcome [7] | outcome [8]

O=C(/C=C/c1ccc(Cl)cc1)Nc1ccc2nc(CN3CCCC3)ccc2c1
inactive: growth inhibition [1] 30% | inhibition [2] 47% | inhibition [3] -2% | outcome [5] | outcome [6] | outcome [7] | outcome [8]
active: growth inhibition [4] 85%

COc1ccc2c(OC)ccc(CNCCCCCCNCc3ccc(OC)c4ccc(OC)cc34)c2c1
active: growth inhibition [1] 98% | inhibition [2] 100% | growth inhibition [4] 102%
inactive: inhibition [3] -3% | outcome [5] | outcome [6] | outcome [7] | outcome [8]

Reference: PubChem BioAssay
